Source: PubChem BioAssay AID1159580 (chemical genetic matrix, 2015)
Where “and” joins values, the source holds several entries; their conditions need not be identical. Equal values may be shown once. The campaign covered roughly 5,500 compounds. About 2,000 (36%) were called active. Roughly 18% stayed inconclusive and do not appear here. No stated cut-off is given here; in the data, active means normalized growth mostly below about 0.91 (no sharp cut-off); inconclusive means no clear call, values can overlap the other calls; inactive means mostly above about 0.92. This is one part of the list.

Assay: chemical genetic growth profiling, strain panel (AID 1159580);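 further: tested at 20 µM; growth read once vehicle control cultures reached saturation at 30 °C; 1 = growth at the plate median or of vehicle wells; lower values mean less growth of the strain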
Settings: S. cerevisiae deletion strains, growth OD
[1] = locus YHR030C, strain SLT2, hits give low values
[2] = locus YHR079C, strain IRE1, hits give low values
[3] = locus YJL095W, strain BCK1, hits give low values
[4] = locus YJR066W, strain TOR1, hits give low values
[5] = locus YLR113W, strain HOG1, hits give low values
[6] = locus YNL183C, strain NPR1, hits give low values
[7] = locus YOR231W, strain MKK1, hits give low values
[8] = locus YPL256C, strain CLN2, hits give low values
[9] = locus YDR150W, strain NUM1, hits give low values
[10] = locus YMR307W, strain GAS1, hits give low values
[11] = locus YNL322C, strain KRE1, hits give low values

Measured: normalized growth

CC(=O)[C@@]12O[C@](C)(c3ccccc3)O[C@@H]1CC1C3CCC4=CC(=O)CC[C@]4(C)C3CC[C@@]12C (stereo not given in full)
inactive: [1] 1.06 | [2] 1.03 | [3] 0.901 | [4] 1.01 | [5] 0.897 | [6] 0.987 | [7] 1 | [8] 1.02

C[C@]12CCC(=O)C=C1CC[C@@H]1[C@@H]2[C@@H](O)C[C@@]2(C)[C@H]1CC[C@]2(O)C(=O)CO
inactive: locus YAL013W, strain DEP1, hits give low values 1 | locus YAL040C, strain CLN3, hits give low values 0.989 | locus YCL061C, strain MRC1 (second series), hits give low values 1 | [9] 0.993 | locus YDR363W, strain ESC2, hits give low values 1.02 | locus YER002W, strain NOP16, hits give low values 0.986 | [10] 1.01 | locus YNL153C, strain GIM3, hits give low values 1.01 | locus YNL175C, strain NOP13, hits give low values 0.99 | locus YNL224C, strain SQS1, hits give low values 0.995 | [11] 1 | locus YOR083W, strain WHI5 (second series), hits give low values 1.01

C[C@]12CCC(=O)C=C1CCC1C2[C@@H](O)C[C@@]2(C)C1CC[C@]2(O)C(=O)COC(=O)CCC(=O)O (stereo not given in full)
inactive: locus YAL021C, strain ccr4, hits give low values 1.02 | locus YAL026C, strain drs2, hits give low values 1.01 | locus YAL030W, strain snc1, hits give low values 1.01 | locus YBL061C, strain skt5, hits give low values 1.02 | locus YBR009C, strain hhf1, hits give low values 1 | locus YBR021W, strain FUR4, hits give low values 1.01 | locus YBR023C, strain chs3, hits give low values 1.02 | locus YBR171W, strain sec66, hits give low values 1.02 | locus YBR229C, strain ROT2, hits give low values 1.01 | locus YBR231C, strain swc5, hits give low values 1.02 | locus YBR279W, strain paf1, hits give low values 1 | locus YCL011C, strain gbp2, hits give low values 1.01 | locus YCL016C, strain dcc1, hits give low values 0.993 | locus YCL029C, strain bik1, hits give low values 0.999 | locus YCL061C, strain MRC1, hits give low values 1.02 | locus YCL069W, strain vba3, hits give low values 1.01 | locus YCR088W, strain abp1, hits give low values 1.01 | locus YDL005C, strain med2, hits give low values 1.02 | locus YDL035C, strain GPR1, hits give low values 1.01 | locus YDL040C, strain nat1, hits give low values 1.01 | locus YDL074C, strain BRE1, hits give low values 1.01 | locus YDL101C, strain DUN1, hits give low values 1 | locus YDL185W, strain tfp1, hits give low values 1 | locus YDL192W, strain arf1, hits give low values 1.01 | locus YDR001C, strain nth1, hits give low values 1.02 | locus YDR069C, strain doa4, hits give low values 1.02 | locus YDR101C, strain arx1, hits give low values 1.01 | locus YDR137W, strain rgp1, hits give low values 1.02 | [9] 1.01 | locus YDR159W, strain sac3, hits give low values 1.03 | locus YDR162C, strain NBP2, hits give low values 1.01 | locus YDR195W, strain ref2 0.997 | locus YDR297W, strain sur2, hits give low values 1.02 | locus YDR318W, strain mcm21, hits give low values 0.995 | locus YDR334W, strain swr1, hits give low values 1.01 | locus YDR335W, strain msn5, hits give low values 1.01 | locus YDR388W, hits give low values 1 | locus YDR392W, strain spt3, hits give low values 0.969 | locus YDR502C, strain sam2, hits give low values 0.999 | locus YEL003W, strain gim4, hits give low values 1.03 | locus YEL037C, strain rad23, hits give low values 1.01 | locus YEL061C, strain CIN8 (second series), hits give low values 1.03 | locus YEL061C, strain CIN8, hits give low values 1.01 | locus YER015W, strain faa2, hits give low values 0.998 | locus YER016W, strain bim1, hits give low values 1.01 | locus YER110C, hits give low values 1.01 | locus YER111C, strain swi4, hits give low values 1.02 | locus YER155C, strain BEM2 (second series), hits give low values 1.03 | locus YER155C, strain BEM2, hits give low values 0.997 | locus YER167W, strain BCK2, hits give low values 1.01 | locus YFR010W, strain ubp6, hits give low values 1.02 | locus YGL078C, strain dbp3, hits give low values 0.996 | locus YGL086W, strain mad1, hits give low values 0.999 | locus YGL167C, strain pmr1, hits give low values 1.03 | locus YGL173C, strain kem1, hits give low values 1.02 | locus YGL227W, strain vid30, hits give low values 1.01 | locus YGL240W, strain doc1, hits give low values 1.02 | locus YGL248W, strain PDE1, hits give low values 1 | locus YGL253W, strain hxk2, hits give low values 0.99 | locus YGR078C, strain PAC10, hits give low values 1.01 | locus YGR135W, strain pre9, hits give low values 0.989 | locus YGR252W, strain gcn5, hits give low values 0.943 | locus YHR013C, strain ard1, hits give low values 1.02 | locus YHR027C, strain rpn1, hits give low values 1.02 | [1] 1.01 and 0.974 | locus YHR079C, strain IRE1 (second series), hits give low values 1 | [2] 0.976 | locus YHR094C, strain hxt1, hits give low values 0.993 | locus YHR129C, strain ARP1, hits give low values 1 | locus YHR142W, strain chs7, hits give low values 1.01 | locus YHR200W, strain rpn10, hits give low values 1.01 | locus YIL066C, strain RNR3, hits give low values 1.01 | locus YIL073C, strain SPO22, hits give low values 1.02 | locus YIL125W, strain kgd1, hits give low values 1 | locus YIR030C, strain dcg1, hits give low values 1 | locus YJL092W, strain hpr5, hits give low values 1.02 | locus YJL095W, strain BCK1 (second series), hits give low values 1.02 | [3] 1.01 and 0.976 | locus YJL115W, strain asf1, hits give low values 1.02 | locus YJL129C, strain trk1, hits give low values 1.03 | locus YJL134W, strain LCB3, hits give low values 1.01 | locus YJL154C, strain vps35, hits give low values 1.02 | locus YJL164C, strain tpk1, hits give low values 1.02 | locus YJL166W, strain qcr8, hits give low values 1 | locus YJL168C, strain set2, hits give low values 0.996 | locus YJL187C, strain SWE1 (second series), hits give low values 1.01 | locus YJR043C, strain POL32, hits give low values 1.02 | [4] 0.931 | locus YJR075W, strain HOC1, hits give low values 1.02 | locus YKL009W, strain mrt4, hits give low values 1.02 | locus YKL068W, hits give low values 0.998 | locus YKL085W, strain MDH1 (second series), hits give low values 0.999 | locus YKL085W, strain MDH1, hits give low values 0.999 | locus YKL160W, strain elf1, hits give low values 1.01 | locus YKR001C, strain vps1, hits give low values 1.01 | locus YKR026C, strain gcn3, hits give low values 1.02 | locus YKR091W, strain srl3, hits give low values 1 | locus YLL001W, strain dnm1, hits give low values 1.01 | locus YLL026W, hits give low values 1.01 | locus YLL041C, strain sdh2, hits give low values 1.03 | locus YLR027C, strain aat2, hits give low values 1.01 | locus YLR039C, strain RIC1, hits give low values 1.02 | locus YLR058C, strain SHM2, hits give low values 0.989 | locus YLR102C, strain apc9, hits give low values 1 | [5] 0.977 | locus YLR221C, strain rsa3, hits give low values 1.02 | locus YLR258W, strain gsy2, hits give low values 1.01 | locus YLR262C, strain YPT6 (second series), hits give low values 1.02 | locus YLR262C, strain YPT6, hits give low values 1.06 | locus YLR268W, strain sec22, hits give low values 0.992 | locus YLR320W, strain mms22, hits give low values 0.979 | locus YLR330W, strain CHS5, hits give low values 1.01 | locus YLR342W, strain FKS1 (second series), hits give low values 0.998 | locus YLR342W, strain FKS1, hits give low values 1.01 | locus YLR357W, strain rsc2, hits give low values 0.995 | locus YLR370C, strain arc18, hits give low values 1.01 | locus YLR371W, strain rom2, hits give low values 0.996 | locus YLR384C, strain iki3, hits give low values 1.02 | locus YLR418C, strain cdc73, hits give low values 0.988 | locus YML016C, strain PPZ1, hits give low values 1 | locus YML032C, strain rad52, hits give low values 0.994 | locus YML120C, strain ndi1, hits give low values 1.02 | locus YML124C, strain tub3, hits give low values 0.994 | locus YMR058W, strain fet3, hits give low values 1.02 | locus YMR078C, strain ctf18, hits give low values 1 | locus YMR125W, strain sto1, hits give low values 1.01 | locus YMR129W, hits give low values 1.02 | locus YMR205C, strain PFK2, hits give low values 1.03 | locus YMR223W, strain ubp8, hits give low values 0.992 | locus YMR231W, strain pep5, hits give low values 1.01 | [10] 1.04 | locus YNL067W, strain RPL9B, hits give low values 1.01 | locus YNL071W, strain lat1, hits give low values 1.01 | [6] 0.951 | locus YNL209W, strain ssb2, hits give low values 1.01 | locus YNL233W, strain BNI4, hits give low values 1 | locus YNL248C, strain rpa49, hits give low values 1.04 | locus YNL250W, strain rad50, hits give low values 1 | locus YNL271C, strain bni1, hits give low values 1.01 | locus YNL298W, strain CLA4, hits give low values 1.01 | locus YNL307C, strain MCK1, hits give low values 1.01 | locus YNL322C, strain KRE1 (second series), hits give low values 1.02 | [11] 1.01 | locus YNR049C, strain mso1, hits give low values 1.02 | locus YNR052C, strain pop2, hits give low values 1 | locus YOL006C, strain TOP1, hits give low values 1.01 | locus YOL012C, strain htz1 0.91 | locus YOL147C, strain pex11, hits give low values 1 | locus YOR001W, strain rrp6, hits give low values 1.02 | locus YOR061W, strain CKA2, hits give low values 1.01 | locus YOR069W, strain VPS5, hits give low values 1.01 | locus YOR070C, strain gyp1, hits give low values 1 | locus YOR080W, strain dia2, hits give low values 1.01 | locus YOR083W, strain WHI5, hits give low values 0.983 | locus YOR106W, strain vam3, hits give low values 1.04 | locus YOR136W, strain idh2, hits give low values 1.01 | locus YOR144C, strain elg1, hits give low values 1 | locus YOR184W, strain ser1, hits give low values 1.01 | [7] 0.997 | locus YOR265W, strain rbl2, hits give low values 1.01 | locus YOR270C, strain vph1, hits give low values 0.99 | locus YOR290C, strain snf2, hits give low values 0.988 | locus YOR316C, strain cot1, hits give low values 1.01 | locus YPL051W, strain arl3, hits give low values 1 | locus YPL055C, strain LGE1, hits give low values 1.01 | locus YPL078C, strain atp4, hits give low values 1 | locus YPL106C, strain sse1, hits give low values 1 | locus YPL240C, strain hsp82, hits give low values 1 | locus YPL241C, strain CIN2, hits give low values 1.01 | [8] 0.98 | locus YPR119W, strain clb2, hits give low values 1.01 | locus YPR141C, strain kar3, hits give low values 1.01 | locus YPR163C, strain tif3, hits give low values 1.01 | locus YPR167C, strain met16, hits give low values 1.01 | strain wtn01, hits give low values 0.996
